Experimental data reported in PubChem BioAssay AID589 (National Center for Advancing Translational Sciences (NCATS), 2007).
The campaign covered roughly 59,000 compounds. About 6,200 (11%) were called active. About 9% were inconclusive and are not listed. No stated cut-off is given here; in the data, active means max dye-equivalent concentration above about 10 nM; inconclusive means mostly about 1.1 nM to 9.6 nM; inactive means weaker than that. Many of the other results were omitted from the sample, so actives are more common in it than they were.

Assay: qHTS Assay for Spectroscopic Profiling in 4-MU Spectral Region
Conditions: compound autofluorescence, 340/450 nm, 4-MU equivalents; hits give high values
Source text: NIH Molecular Libraries Screening Centers Network [MLSCN] NIH Chemical Genomics Center [NCGC] […] Occasionally, the artifactual effect may originate from the compounds own spectral or other biophysical properties which generally tend to track its assay concentration. Pre-screening/profiling the library with respect to the compounds spectral properties should help one exclude false positives early on. While the most informative fluorescent profiling data set is obtained by performing a full excitation and emission scan of each well by using a monochromator-based plate reader, such an approach is practical only on a very limited scale as scanning each well requires long time. An alternative approach, applied here, is to perform plate reader scans using selected excitation and emission wavelength pairs to generate a multidimensional relational database that correlates compound concentration and the respective relative fluorescence intensity at a given wavelength set. A standard curve of 4-methylumbelliferone (4-MU) present on each plate as six-point concentration series, was used to compute a normalized fluorescence response, termed dye-equivalent concentration, for each compound at each concentration.
NCGC Assay Protocol Summary: Buffer: 100 mM Tris buffer, pH 8.0 Dye standard plate: The wells in columns 1 through 4 of a Kalypsys polypropylene 1536-well compound plate were filled with standard solutions of fluorophore corresponding to the spectral region of interest. Solutions of 4-MU were placed in the following wells: A1, B1: 3 mM, A2, B2: 300 uM, A3, B3: 30 uM, A4, B4: zero (DMSO), C1, D1: 3 uM, C2, D2: 900 nM, C3, D3: 300 nM, C4, D4: zero (DMSO). Assay Steps: Six uL of buffer were dispensed to 1536-well Greiner black plates. Compounds and dye standards (23 nL) were transferred via Kalypsys PinTool. The plates were incubated for 15 min at room temperature, and then read on ViewLux (Perkin-Elmer) High-throughput CCD imager using 340 nm and 450 nm excitation and emission filter set. Keywords: NIH Roadmap, MLSCN, MLI, MLSMR, qHTS, NCGC, Fluorescent Profiling, 4MU, 4-MU

SMILES | max dye-equivalent concentration
Cc1occc1C(=O)Nc1cccc(Cn2cccn2)c1 | inactive
O=c1c(-c2cccs2)nc2cnc(Oc3ccccc3)nc2n1-c1ccccc1 | 18 nM (active)
O=c1c(-c2ccc(F)cc2)nc2cncnc2n1-c1ccccc1 | inactive
CS(=O)(=O)N1CCC2(CC1)CN(Cc1cc(C(F)(F)F)cc(C(F)(F)F)c1)C2 | inactive
CCn1cc(C(=O)N2CCN(C3CCCCC3)CC2)c2cc(OC)c(OC)cc2c1=O | inactive
CCC(c1nnnn1Cc1ccccc1)N(Cc1cc2cc(OC)ccc2[nH]c1=O)CC1CCCO1 (stereo not drawn) | 32 nM (active)
Cc1ccc(C(=O)O)cc1S(=O)(=O)NCC1CCCO1 (stereo not drawn) | inactive
Cn1nnc2cc(C(=O)NCCC3=CCCCC3)ccc21 | inactive
COc1ccc(Cc2nnnn2CC(=O)O)cc1 | inactive
O=C(CSc1nnnn1-c1ccc2c(c1)CCC2)Nc1ccc2c(c1)OCCO2 | inactive
c1n[nH]c(NCc2ccc3c(c2)OCO3)n1 | inactive
c1ccc2[nH]c(NCCN3CCOCC3)nc2c1 | inactive
CC1CC(c2ccccc2)n2nc(NC(=O)c3cccs3)nc2N1 (stereo not drawn) | inactive
COc1ccc(Cl)cc1S(=O)(=O)N1CCN(CC(=O)C(C)(C)C)CC1 | inactive
CCCOc1ccccc1-c1nc(SCCC(=O)O)n[nH]1 | inactive
COc1ccc(-c2nnc(SCC(=O)c3cccs3)o2)c(OC)c1 | inactive
O=C(NCc1ccccn1)c1cc2ccccc2oc1=O | 22 nM (active)
COCCCn1c2nc3ccccc3nc2c2c(=O)n(Cc3ccc(Cl)cc3)c(C)nc21 | 320 nM (active)
CN1CCN(CC(=O)C23CC4CC(CC(C4)C2)C3)CC1 | inactive
Cc1cccc(-n2c(N)c(C(=O)N3CCN(C)CC3)sc2=S)c1 | inactive
CC(=O)OC(C(=O)NC1CCCCC1)c1ccccc1 (stereo not drawn) | inactive
Cc1nc2cnc(Nc3ccccc3)nc2n(C[C@H]2CCCO2)c1=O | inactive
Cc1c(O)c(Br)c(C)c(O)c1Br (tested in a mixture with another compound) | inactive
CC(C)Cn1c(CCC(=O)O)ccc1-c1cccs1 | 350 nM (active)
Cc1nc(SCC(=O)Nc2cc(C)on2)c2c(C)c(C)sc2n1 | inactive
Cc1ccc(-c2nc(COC(=O)c3c(C)noc3C)cs2)cc1 | inactive
CC[C@]1(O)C[C@@H]2CN(CCc3c([nH]c4ccccc34)[C@@](C(=O)OC)(c3cc4c(cc3OC)N(C)[C@H]3[C@@](O)(C(=O)OC)[C@H](OC(C)=O)[C@]5(CC)C=CCN6CC[C@]43[C@@H]65)C2)C1 | 47 nM (active)

SMILES | max dye-equivalent concentration
C[C@H](NC(=O)OC(C)(C)C)c1nnc(SCC(N)=O)o1 | inactive
CCN(CC)Cc1c(C(=O)OC)nnn1-c1nonc1N | inactive
CCOC(=O)c1[nH]c2ccccc2c1N=C(C)N(CC)CC | inactive
CCOC(=O)c1ccc(CS(=O)c2ccc(Cl)cc2)o1 (stereo not drawn) | inactive
C=CCOc1ccc(/C=N/n2cncn2)cc1OC | inactive
COc1cc(OC)cc(C(=O)NCCSCc2ccco2)c1 | inactive
COC(=O)Cc1csc(Nc2c(C)n(C)n(-c3ccccc3)c2=O)n1 | inactive
c1ccc(CCn2nnnc2CN2CCN(C3CCCC3)CC2)cc1 | inactive
CC(=O)Cc1nsc(NC(=O)c2ccc(COc3ccc(C)cc3)o2)n1 | inactive
O=C(O)[C@@H](O)Cc1ccccn1 | inactive
COc1ccc(C2=CC(c3cccc(OC)c3)n3nnnc3N2)cc1 (stereo not drawn) | 13 nM (active)
COC(=O)c1ccc(NCC(=O)c2ccccc2)cc1 | inactive
O=S(=O)(Nc1ccccc1N1CCOCC1)c1ccc(Cl)s1 | inactive
COCCNC(=O)c1snc2ccc(Cl)cc12 | 49 nM (active)
CCOc1ccc(N=C2SC(C(=O)O)CC(=O)N2C)cc1 (stereo not drawn) | inactive
COc1ccc(-c2ccc(-c3noc(-c4ccncc4)n3)c(OC)n2)cc1 | 17 nM (active)
COC(=O)c1sc(=S)n(-c2ccccc2)c1N | inactive
CCCCOc1ccc(-c2ncc(C(=O)OCC)c(N)n2)cc1 | inactive
Nn1c(SCC(=O)NC(=O)NC2CCCC2)nnc1-c1ccccc1F | inactive
O=C(Nc1ccc(S(=O)(=O)N2CCCC2)cc1Cl)C1=COCCO1 | inactive
CCOC(=O)N1CCN(C(=O)C2CCN(S(C)(=O)=O)CC2)CC1 | inactive
CCOc1ccc(-c2cn(S(=O)(=O)c3cccc4nsnc34)nc2N)cc1 | inactive
COc1ccccc1CNC(=O)CCn1c(=O)sc2ccccc21 | inactive
CCNCc1cc2cc(C)ccc2[nH]c1=O | 49 nM (active)
CCOc1ccc(OCC)c(NC(=O)CSc2nnc(Cn3cnc4ccccc43)n2C)c1 | inactive
O=C(CSC1=Nc2ccccc2C2=NC(c3ccccc3)C(=O)N12)NCC1CCCO1 (stereo not drawn) | 750 nM (active)
